The campaign covered roughly 310,000 compounds. About 14,000 (4.5%) showed an effect of 50% or more. Effects have a minus sign here. Only a selection was taken, and strong results are over-represented in it overall.

The text below walks through data of article PMC4336329 (PLoS ONE, 2015).
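Note: peak tail current of the secondary pulse compared with the same well before compound.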

The target of this assay is human ether-à-go-go-related gene (hERG) potassium channel (human, UniProt Q12809). Kind of assay: primary screen, population patch clamp on CHO cells stably expressing hERG; higher = less effect of the substance.
human ether-à-go-go-related gene (hERG) potassium channel, sequence (Q12809 whole entry, looked up): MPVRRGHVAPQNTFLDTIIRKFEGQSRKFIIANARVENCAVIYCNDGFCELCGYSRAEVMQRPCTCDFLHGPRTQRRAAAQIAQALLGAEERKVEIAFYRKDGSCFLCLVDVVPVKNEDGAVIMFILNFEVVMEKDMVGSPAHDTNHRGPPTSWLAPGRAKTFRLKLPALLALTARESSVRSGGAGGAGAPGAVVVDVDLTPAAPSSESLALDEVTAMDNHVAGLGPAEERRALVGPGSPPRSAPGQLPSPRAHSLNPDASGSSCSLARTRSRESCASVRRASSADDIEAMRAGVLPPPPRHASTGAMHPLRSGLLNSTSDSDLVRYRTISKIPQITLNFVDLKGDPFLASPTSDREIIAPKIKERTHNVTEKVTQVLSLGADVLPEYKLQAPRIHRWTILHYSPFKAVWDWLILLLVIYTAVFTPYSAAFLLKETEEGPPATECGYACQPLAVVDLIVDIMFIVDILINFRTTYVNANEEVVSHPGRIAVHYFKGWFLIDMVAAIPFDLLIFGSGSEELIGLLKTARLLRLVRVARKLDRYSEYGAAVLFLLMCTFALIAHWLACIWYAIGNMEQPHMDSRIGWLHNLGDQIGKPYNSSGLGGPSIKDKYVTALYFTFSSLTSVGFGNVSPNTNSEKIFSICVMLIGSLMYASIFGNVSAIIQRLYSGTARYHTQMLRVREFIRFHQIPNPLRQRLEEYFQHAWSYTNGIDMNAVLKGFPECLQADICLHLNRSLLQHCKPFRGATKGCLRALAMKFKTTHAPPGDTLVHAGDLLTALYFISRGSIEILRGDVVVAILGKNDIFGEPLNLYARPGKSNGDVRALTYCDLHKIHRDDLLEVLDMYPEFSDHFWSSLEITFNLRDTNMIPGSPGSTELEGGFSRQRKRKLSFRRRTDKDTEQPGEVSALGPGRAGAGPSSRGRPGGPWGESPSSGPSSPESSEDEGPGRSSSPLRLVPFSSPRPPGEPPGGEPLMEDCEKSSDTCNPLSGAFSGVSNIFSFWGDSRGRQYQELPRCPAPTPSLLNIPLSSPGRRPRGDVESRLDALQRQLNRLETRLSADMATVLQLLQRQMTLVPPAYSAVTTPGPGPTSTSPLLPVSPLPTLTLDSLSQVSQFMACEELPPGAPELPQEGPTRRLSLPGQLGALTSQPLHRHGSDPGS
Regarding `CN(C)CCCNC(=O)c1cc(C(=O)c2c(Cl)cccc2Cl)c[nH]1`, the “hERG current change (%, negative = inhibition) at 10uM” value was -9.62%.

Consider `Cc1cc(=O)n2ccsc2n1`, for which the “hERG current change (%, negative = inhibition) at 10uM” value was 3.28%. As for `Cc1cccc(C)c1OCC(O)CN1CCN(c2ccccc2)CC1.Cl` (stereo not drawn), the figure is -53.1%; as for `CCOC(=O)COc1ccc(N)cc1CC(NC(C)=O)(C(=O)OCC)C(=O)OCC`, -72.7%. With `Cc1cccc(C)c1OCC(O)Cn1c2ccccc2c2ccccc21` (stereo not drawn) the figure was 6.83%; with `CCC12CN3CCN(CC(C3)/C1=N/NC(N)=O)C2`, 21%; with `CC(=O)N1CCN(Cc2nc3cc([N+](=O)[O-])ccc3n2C)CC1`, -4.94%. For `O=C(Nc1cc(Oc2ccc(Cl)cc2)cc([N+](=O)[O-])c1)c1ccco1`, the “hERG current change (%, negative = inhibition) at 10uM” value is 15%.

With `Cc1ccc(-n2nnc3ccccc3c2=O)cc1C`, the “hERG current change (%, negative = inhibition) at 10uM” value is listed as -2.63%. In the case of `COc1ccccc1CNC(=O)c1cccs1`, the “hERG current change (%, negative = inhibition) at 10uM” value was 3.82%. As for `Cc1cc(C(=O)Nc2ccccn2)cs1`, the figure is 3.35%. With `CCOc1cccc(CN2CCC(CCC(=O)NC3CC3)CC2)c1O` the figure was -70.3%; with `C/C(=N\NC(N)=S)c1cccnc1`, 2.44%. For `CC(=O)N1CCN(Cc2nc3cc(NC(=O)Cn4nc(C)c5ccccc5c4=O)ccc3n2C)CC1`, the “hERG current change (%, negative = inhibition) at 10uM” value is 17.9%.

In the case of `CCN1CCN(c2nc3ccccc3n3cnnc23)CC1`, the “hERG current change (%, negative = inhibition) at 10uM” value was -14.8%. `Cc1c(C)c(C)c(CN2CCSCC2)c(C)c1C`: the “hERG current change (%, negative = inhibition) at 10uM” value came out at 18.4%. Consider `COc1ccc(C(=O)Nc2nnc(S(=O)(=O)N3CCOCC3)s2)cc1`, for which the “hERG current change (%, negative = inhibition) at 10uM” value stood at -3.02%. In the case of `COC(/C=C/Nc1ccc(OC)cc1)=C(C#N)C#N`, the “hERG current change (%, negative = inhibition) at 10uM” value is -59.9%. As for `COc1cccc(CNC(=O)CSC(=S)N2CCCC2)c1`, the figure is 2.79%; as for `COc1ccc(OC)c(-c2nn(-c3ccccc3)cc2C(=O)NCC(c2ccco2)N2CCCC2)c1` (stereo not drawn), -63.7%; as for `CC(=O)c1ccc(N2CCN(C(=O)[C@H](C)NC(=O)c3ccccc3Cl)CC2)cc1`, -9.57%. As for `O=S(=O)(c1cccc(-c2cn3cc(Cl)ccc3n2)c1)N1CCOCC1`, the figure is -23.1%.

Turning to `Cc1ccc(S(=O)(=O)N(C)c2c(C)ccc(S(=O)(=O)N3CCN(C=O)CC3)c2C)cc1`, the “hERG current change (%, negative = inhibition) at 10uM” value is on record as -42.8%. With `COCCNC(=S)N/N=C(\C)CCc1ccc2c(c1)OCO2` the figure was -11.6%; with `CN1CCN(c2ccc(-c3cccc(NC(=O)COc4ccc(Cl)cc4Cl)c3)nn2)CC1`, 6.83%. As for `CN(C(=O)C1CCC(=O)N(CCCN2CCCC2=O)C1)C(C1CC1)C1CC1` (stereo not drawn), the figure is 12.1%; as for `CC(=O)Oc1ccc(C(=O)Nc2ccccc2C(=O)Nc2cccc(C(=O)O)c2)cc1`, 13%; as for `COc1ccc(C2Nc3ccccc3C(=O)N2NC(C)=O)c(OC)c1` (stereo not drawn), 14.3%. With `Cc1ccc(C(=O)NC2CC3CCCC(C2)N3Cc2ccccc2)cc1` (stereo not drawn) the figure was -40.4%; with `CCCCc1ccc(N=N/C(C(=O)Nc2ccccc2OC)=C(/C)O)cc1`, -8.51%.

For `Cc1nc2ccccc2n1Cc1ccc(Cl)cc1`, the “hERG current change (%, negative = inhibition) at 10uM” value came out at -2.56%. With `Cc1ccc(S(=O)(=O)NCC(=O)N(CC2CCCO2)C(C(=O)NC2CCCC2)C(C)C)cc1` (stereo not drawn) the figure was -1.47%; with `CCOC(=O)C1(CCCc2ccccc2)CCN(C(=O)c2cncs2)CC1`, -55%; with `COC(=O)c1c(N2C(=O)[C@H]3[C@@H](C2=O)[C@]2(C(=O)Nc4c2ccc(C)c4C)N2CCC[C@@H]32)sc(C)c1C`, 15.4%. As for `COc1ccc2c(c1)CCc1c(C(=O)Nc3c(C)n(C)n(-c4ccccc4)c3=O)noc1-2`, the figure is 4.63%. With `COCCCN1C(=O)c2ccc(C(=O)OCC(=O)N(C)c3ccccc3)cc2C1=O` the figure was 2.63%; with `COc1ccc(NC(=S)N(C(C)C)C2CCN(C(C)C)CC2)cc1Cl`, 0.307%.

Take `COc1ccccc1CNC(=O)CCC(=O)N1C[C@H]2C[C@@H](C1)c1cccc(=O)n1C2`: the “hERG current change (%, negative = inhibition) at 10uM” value is -5.65%. Consider `Cc1nc2ccccc2c2oc(C(=O)N3CCC(C)CC3)cc12`, for which the “hERG current change (%, negative = inhibition) at 10uM” value is on record as -30.5%. In the case of `Cc1oc(-c2ccc(Cl)cc2)nc1CN1CCC(C(=O)NCc2cccnc2)CC1`, the “hERG current change (%, negative = inhibition) at 10uM” value was -65.9%.

With `c1ccc(-n2cc(CN3CCCC3)c(-c3ccc4c(c3)OCO4)n2)cc1`, the “hERG current change (%, negative = inhibition) at 10uM” value was -73%.

Consider `Cc1cc(N2CCOCC2)n2nc(C)c(-c3ccc(Cl)cc3)c2n1`, for which the “hERG current change (%, negative = inhibition) at 10uM” value is given as 8.58%. `COc1ccc(-n2cc(CNCCc3ncc(C)[nH]3)c(-c3ccccc3Cl)n2)cc1`: the “hERG current change (%, negative = inhibition) at 10uM” value is listed as -63.6%. As for `COc1ccc(/C(=N\O)c2ncc(C(F)(F)F)cc2Cl)cc1`, the “hERG current change (%, negative = inhibition) at 10uM” value was -3.33%. In the case of `CC12COC3(C(=O)Nc4ccc(F)cc4)CC1CCC32C` (stereo not drawn), the “hERG current change (%, negative = inhibition) at 10uM” value stood at -18%.

Take `CC1(C)CC(=O)C2=C(C1)Oc1ncn(CCO)c(=N)c1C2c1ccccc1` (stereo not drawn): the “hERG current change (%, negative = inhibition) at 10uM” value is recorded as -35.3%.

For `Nc1nc2n(n1)C(c1ccco1)CC(c1ccc(Cl)c(Cl)c1)N2` (stereo not drawn), the “hERG current change (%, negative = inhibition) at 10uM” value is reported as -31.4%.

On to `CN(C)CCNC(=O)Nc1ccc(Cl)c(Cl)c1`, for which the “hERG current change (%, negative = inhibition) at 10uM” value is given as -23.4%. Turning to `O=C(Nc1ccc(Cl)c(C(F)(F)F)c1)N1CCCC(O)C1` (stereo not drawn), the “hERG current change (%, negative = inhibition) at 10uM” value came out at 10.9%. Regarding `CCc1nc(N2CCN(C(C)=O)CC2)c2c3c(sc2n1)CCCC3`, the “hERG current change (%, negative = inhibition) at 10uM” value was -20.1%.

For the molecule `Cc1nn(C)c(Cl)c1CN1CCCC(CO)(Cc2cccc(Cl)c2)C1` (stereo not drawn), the “hERG current change (%, negative = inhibition) at 10uM” value is -59.8%.

With `CCOC(=O)C1(CCc2ccccc2)CCN(Cc2ccc(OC)cc2)CC1`, the “hERG current change (%, negative = inhibition) at 10uM” value is reported as -77.5%. With `Cc1ccccc1-c1nc(P(=O)(c2ccccc2)c2ccccc2)c(N2CCOCC2)o1` the figure was -19.5%; with `CCCOc1ccccc1N/C(=N\S(=O)(=O)c1ccc(C)cc1)Nc1nc(C)cc(C)n1`, 26.1%. On to `CCOC(=O)N1CCN(CC(O)COc2ccc(CC)cc2)CC1.Cl` (stereo not drawn), for which the “hERG current change (%, negative = inhibition) at 10uM” value is on record as -31.2%. Turning to `CC1(C)CC(=O)C(C=NC2CCCCC2)=C(O)C1`, the “hERG current change (%, negative = inhibition) at 10uM” value is reported as -10.2%. With `CCOc1ccc(CN2CCN(Cc3c[nH]c4ccccc34)CC2)cc1.O=C(O)C(=O)O` the figure was -84.4%; with `Cc1ccc(/C=C2\SC(=S)N(c3cccnc3)C2=O)o1`, 6.67%. As for `Cc1ccc(NC(=S)N(CCCN(C)C)Cc2cc3cc4c(cc3[nH]c2=O)OCO4)cc1`, the figure is -41.7%; as for `OC1COC(OCC2OC(OCc3ccccc3)C(O)C(O)C2O)C(O)C1O` (stereo not drawn), -11.1%. Consider `COc1ccc(C(=O)N2CCN(c3cnn(-c4ccccc4)c(=O)c3Cl)CC2)cc1`, for which the “hERG current change (%, negative = inhibition) at 10uM” value is on record as -71.3%. Take `CCOC(=O)c1ccc(NC(=O)Cn2c(=O)oc3ccccc32)cc1`: the “hERG current change (%, negative = inhibition) at 10uM” value is on record as 10.9%. As for `CCOc1ccc(-n2c(C)cc(C(=O)NS(=O)(=O)c3ccc(C)cc3)c2C)cc1`, the figure is -32.3%.

`CN1CCN(CCc2nc3cc(NC(=O)COc4ccccc4)ccc3n2C)CC1`: the “hERG current change (%, negative = inhibition) at 10uM” value is reported as -32.6%.

With `Cn1c(CCNC(=O)C(C)(C)C)nc2ccccc21`, the “hERG current change (%, negative = inhibition) at 10uM” value was 16.4%. As to `CCC(=O)OCC(=O)Nc1cc(S(=O)(=O)N(C)C)ccc1Cl`, the “hERG current change (%, negative = inhibition) at 10uM” value is 17.1%. As for `c1ccc2oc(-c3[nH]ncc3CN(Cc3ccncc3)CC3CCCO3)cc2c1` (stereo not drawn), the figure is -22.6%; as for `CCN1C(=O)/C(=C2\C=Cc3cc(C)ccc3N2CC)OC1=S`, 0.13%.

For `CN(CC(=O)Nc1ccc(F)c(F)c1F)C1CCCCC1`, the “hERG current change (%, negative = inhibition) at 10uM” value is given as -52.5%.

For `Cc1cccc(OCC(=O)NNC(=O)C2CCN(c3ncnc4sc(C)c(C)c34)CC2)c1`, the “hERG current change (%, negative = inhibition) at 10uM” value is on record as -48.2%. With `COCCNC(=S)N/N=C(\C)c1ccc(-n2ccnc2)cc1` the figure was -66.2%. Turning to `CCOc1ccc(C(=O)NCCC(=O)NCCCC(=O)O)cc1`, the “hERG current change (%, negative = inhibition) at 10uM” value amounted to 6.08%. With `COCCn1c(SCC(=O)N2CCc3ccccc3C2)nc2ccccc2c1=O` the figure was -43.8%. With `Cc1ccc(CC(=O)N2CCN(S(=O)(=O)c3ccccc3)CC2)cc1C` the figure was -55.5%. As for `CCn1cnc2cc(NCc3nc4ccccc4n3Cc3ccccc3)ccc21`, the figure is -65.6%. For the molecule `COc1cc(COCC(O)CN2CCN(Cc3ccc4c(c3)OCO4)CC2)cc(OC)c1OC.Cl` (stereo not drawn), the “hERG current change (%, negative = inhibition) at 10uM” value is -0.319%. `O=C(c1cccs1)N1CCN(CCc2ccccc2)CC1`: the “hERG current change (%, negative = inhibition) at 10uM” value is listed as -48.6%. As for `O=C(c1cc(-c2ccccc2)nc2ccccc12)N1CCN(c2ccccn2)CC1`, the figure is -27.6%; as for `Cc1cc2ccccc2n1CCNC(=O)C(C)(C)C`, 11.7%.

In the case of `Cc1cccc(OCc2n[nH]c(=S)n2-c2ccccc2)c1`, the “hERG current change (%, negative = inhibition) at 10uM” value is 10.1%. As to `CNS(=O)(=O)c1cccc(C(=O)NCC2(N3CCCCC3)CCCCC2)c1`, the “hERG current change (%, negative = inhibition) at 10uM” value was -18.3%. As for `COc1ccc(C(C)=O)cc1COC(=O)CCNS(=O)(=O)c1ccc(C)c(C)c1`, the figure is -38.3%; as for `Cn1cnc(S(=O)(=O)N2CCN(c3ccccc3)CC2)c1`, 17.3%; as for `Clc1ccccc1N1CCN(Cc2c[nH]c3ccccc23)CC1`, -35.6%. Turning to `CC1(C)CC(=O)C2=C(C1)NC(=O)NC2c1ccccc1Cl` (stereo not drawn), the “hERG current change (%, negative = inhibition) at 10uM” value is recorded as 16.3%. Take `Cc1ccc(C2NC(=O)c3c(sc4c3CCN(C)C4)N2)s1` (stereo not drawn): the “hERG current change (%, negative = inhibition) at 10uM” value was determined as -36.8%. As to `CCc1ccc(NC(=S)NC2CC3CCC(C2)N3Cc2ccco2)cc1` (stereo not drawn), the “hERG current change (%, negative = inhibition) at 10uM” value is reported as -45.5%. As for `COc1ccc(CNc2nc3ccccc3n2C)c(O)c1`, the figure is 1.38%. As to `CCOc1ccc(CNc2ncc(-c3ccccc3)n2C)cc1`, the “hERG current change (%, negative = inhibition) at 10uM” value is given as -38.9%. With `Cc1ccc(-n2nnnc2SCC(=O)c2c(N)n(CC(C)C)c(=O)n(C)c2=O)cc1` the figure was -69.1%; with `CC(C1CCN(Cc2cn(C)nc2-c2cccc(Cl)c2)CC1)N1CCOCC1` (stereo not drawn), -26.9%; with `O=C(CCOc1ccccc1)Nc1ccnn1C1CCN(Cc2ccc(F)cc2)CC1`, -59.1%. With `COC(=O)c1cc(C)sc1NC(=O)CN1CCN(C(=O)c2ccco2)CC1` the figure was -30%.
